fixLJ activator – increases Burkholderia fixLJ two-component signaling; B. multivorans fixK-promoter GFP reporter, 18 h; stronger effect = higher value; z-score (no concentration beside the values); 0.3% of 29,000 active; AID 1918990;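 active = replicate mean overnight rise in green fluorescent reporter signal, 3 or more SD over negative controls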
Each line names hits and unclear results; the compound was inactive in the other large screens; ! = not active in a repeat. The entries come from a sample that favours hits as a whole.

O=C(NCc1cnc2ccccc2c1)N1CCC(O)(Cn2ccnc2)CC1	none
Cc1cc2c(cn1)CN(C(=O)c1cccc(Cn3nc(C)cc3C)c1)C2	none
CNC(=O)c1ccc(S(=O)(=O)NCc2c(C)noc2C)cc1	none
COc1ccc(NC(=O)CSc2oc(-c3ccco3)nc2S(=O)(=O)c2ccccc2)c(OC)c1	fixLJ activator 6.8
CCOc1ccc2cc(-c3nnc(Nc4ccc(C)cc4)s3)c(=O)oc2c1	none
Cc1cc(C)cc(NC(=O)CSc2oc(-c3ccco3)nc2S(=O)(=O)c2ccccc2)c1	none
O=c1oc2ccc3ccccc3c2cc1-c1nnc(Nc2ccccc2F)s1	none
CC1Oc2cc(NC(=O)NCc3cn4c(n3)SCC4)ccc2N(C)C1=O (centres undefined)	none
CCN1CCc2nc3sc(C(=O)c4ccccc4)c(N)c3cc2C1	fixLJ activator 26
COC(=O)CN1C(C(=O)c2ccccc2)=C(OC(=O)c2ccc(F)cc2)c2ccccc2S1(=O)=O	none
COc1ccc(NC(=O)CSc2oc(-c3cccs3)nc2S(=O)(=O)c2ccccc2)c(OC)c1	fixLJ activator 3.7
Cc1cn2c(=O)cc(COc3ccc(NC(=O)c4ccccc4C)cc3)nc2s1	fixLJ activator 3.4
COc1ccc(-c2cc3nc(-c4ccccc4)cc(C(F)(F)F)n3n2)cc1	none
COCCNC(=O)CCn1c(=O)c2cc(OC)c(OC)cc2n(CC(=O)Nc2ccccc2C)c1=O	none
COCCNC(=O)CCCn1c(=O)c2cc(OC)c(OC)cc2n(CC(=O)Nc2ccc(F)cc2)c1=O	none
CCC(=O)N1CCc2cc(Br)cc(S(=O)(=O)N3CCN(c4ccccc4)CC3)c21	none
COc1cccc(NC(CNS(=O)(=O)c2ccc(C)cc2)c2ccccc2)c1 (centres undefined)	none
COc1cc(CNC(=O)N(C)C(C)Cc2cc(C)ccn2)cc(OC)c1OC (centres undefined)	none
Cc1cccnc1CC(C)N(C)C(=O)NCc1ccc(C(=O)N(C)C)cc1 (centres undefined)	none
CCCCC(=O)OC1=C(C(=O)c2ccccc2)N(C)S(=O)(=O)c2ccccc21	none
COc1ccc(F)cc1C(NC(=O)Cc1c[nH]c(=O)[nH]c1=O)C1CC(O)C1 (centres undefined)	none
C=CCC(CC=C)(CNC(=O)C(=O)Nc1cc(C)ccc1OC)c1ccc(OC)c(OC)c1	none
Cc1ccccc1NC(=O)c1sc2nc3c(cc2c1N)CN(Cc1ccccc1)CC3	none
O=C(C1CC1)N1CCc2cc(Br)cc(S(=O)(=O)N3CCN(c4cccc(Cl)c4)CC3)c21	none
Cc1ccc(-n2c(=O)c3c(C)c(C)sc3n(CC(=O)c3ccc(Cl)cc3)c2=O)cc1C	none
O=C(CCCn1cnnn1)N1CCC(Oc2ccccc2)C1 (centres undefined)	none
COc1ccc(Nc2cc(C(=O)NCCc3ccc(C)cc3)c3ccccc3n2)c(OC)c1	none
CCOC(C)CN(C)C(=O)NCc1cccc(OC)c1OC (centres undefined)	none
CCN(CC)c1ccc2cc(-c3nnc(-c4cccc(Cl)c4)o3)c(=O)oc2c1	none
Cc1ccc(-c2cc(C(F)(F)F)n3ncc(-c4ccccc4)c3n2)cc1	none
Cc1cccn2c(CN3CC(O)C3)c(C(=O)N3CCCCC3)nc12	none
O=C(O)c1ccccc1Nc1cccc(C(F)(F)F)c1	none
Cc1cn2c(=O)cc(COc3ccc(NC(=O)c4cccc(F)c4)cc3)nc2s1	none
CNc1nccnc1-c1cccc(OCc2cc(OC)cc(OC)c2)c1	none
CC(C)C(=O)N1CCC[C@@]2(CN(CCCS(=O)(=O)N(C)C)CCC2O)C1 (some centres undefined)	none
NC(CO)C(=O)NNCc1ccc(O)c(O)c1O (centres undefined)	fixLJ activator 3!
CCOc1ccc(-n2c(=O)c3c(C)c(C)sc3n(CC(=O)c3ccccc3)c2=O)cc1	fixLJ activator 3.2
CC(=O)N1CCc2cc(Br)cc(S(=O)(=O)N3CCN(c4cccc(C(F)(F)F)c4)CC3)c21	fixLJ activator 3.3
COc1ccc(NC(=O)CSc2oc(-c3cccs3)nc2S(=O)(=O)c2ccc(C)cc2)c(OC)c1	none
Cc1ncsc1CCN(C)S(=O)(=O)c1ccc(-c2cc(C(F)(F)F)on2)o1	none
CCCN1C(C(=O)c2ccccc2)=C(OC(=O)C(C)(C)C)c2ccccc2S1(=O)=O	none
CCN1CC(C(=O)NCCc2csc(-c3ccncc3)n2)CCC1=O (centres undefined)	none
Cc1[nH]cnc1CN1CCC2(CC1)OCCc1c2[nH]c2ccccc12	none
CCc1c(C)nn(CCNC(=O)CC(c2ccccc2)c2ccco2)c1C (centres undefined)	none
O=C(NC1CCNC1)c1ccccc1S(=O)(=O)Cc1ccccc1 (centres undefined)	none
Cc1ccc(C(=O)N2CC3CCC(C2)N(CC(=O)N(C)C)C3=O)cc1C (centres undefined)	none
CN1C(C(=O)c2ccccc2)=C(NC(=O)c2ccccc2Br)c2ccccc2S1(=O)=O	fixLJ activator 3.63
CCc1noc(CN2CC[C@]3(OC)CCC(OCC4CC4)CC23)n1 (some centres undefined)	none
CN1CC(=O)N2CCN(Cc3nn(C)c4cccc(Cl)c34)CC2C1=O (centres undefined)	none
Cc1ccc(NC(CNS(=O)(=O)c2ccc(Cl)cc2)c2ccccc2)cc1 (centres undefined)	none
O=C(Cn1ncc2c3ccccc3n(Cc3ccccc3F)c2c1=O)N1CCCCCC1	none
Cc1cc(C)n(CCCNC(=O)c2ccccc2N2CCC(=O)NC2=O)n1	none
COc1ccc(-c2cc(C(F)(F)F)n3ncc(-c4ccccc4)c3n2)cc1	fixLJ activator 3.29
CCOC(=O)C1CCN(C(=O)Cn2ncc3c4ccccc4n(Cc4ccccc4)c3c2=O)CC1	none
CCCC1COCCN1C(=O)Nc1ccc2c(c1)N(C)C(=O)CO2 (centres undefined)	none
Cc1noc(C)c1CN1CC(C(=O)O)C(c2ccccn2)C1 (centres undefined)	none
Cc1oc(-c2cc(C(F)(F)F)on2)cc1S(=O)(=O)N1CCC(N)CC1	none
COc1ccccc1OC(C)(C)C(=O)NC1CC(c2nnc(CO)n2C)C1 (centres undefined)	none
CN1CCN(C(=O)Cn2ncc3c4ccccc4n(Cc4ccc(F)cc4)c3c2=O)CC1	none
COCCNC(=O)CCn1c(=O)c2cc(OC)c(OC)cc2n(CC(=O)Nc2ccccc2OC)c1=O	fixLJ activator 4.6
COC(=O)NC(C)C(=O)N1CCCN(C(=O)CCn2cccn2)CC1 (centres undefined)	none
Cn1ccnc1-c1ccccc1C(=O)Nc1cccc(NC(=O)c2cccnc2)c1	none
CCNC(=O)C1CCN(C(=O)C=Cc2cnc(N(C)C)nc2)C1 (centres undefined)	none
CN1CCc2nc3sc(C(=O)c4ccc(F)cc4)c(N)c3cc2C1	none
COc1cccc(-c2nnc(-c3cc4cc(Cl)ccc4oc3=O)o2)c1	none
O=C(O)C1CCC(C(=O)N2CCC(Cn3ccnc3)CC2)C1 (centres undefined)	none
COc1ccc(OC)c(Nc2cc(C(=O)NCc3ccccc3)c3ccccc3n2)c1	fixLJ activator 4.2
CCCN1CCN(C(=O)Cn2ncc3c4ccccc4n(Cc4cccc(Cl)c4)c3c2=O)CC1	fixLJ activator 14
Cc1noc(C)c1CC(=O)N(C)Cc1cc2cc(F)ccc2[nH]1	none
COc1cccc(CNC(=O)C(C)(C)N2CCCC2)c1OC	none
CC(=O)NCc1cc2n(n1)CCN(C(=O)c1ccc(N3CCCCC3)cc1)C2	none
O=c1oc2cc(O)ccc2cc1-c1nnc(Nc2ccccc2F)s1	fixLJ activator 23
COc1ccccc1C(=O)Nc1ccc(OCc2cc(=O)n3cc(C)sc3n2)cc1	none
O=C(NCc1cc(-c2ccc(F)cc2)no1)C1CCCCn2nnnc21 (centres undefined)	none
O=C(Cn1ncc2c3ccccc3n(Cc3ccc(Cl)cc3)c2c1=O)N1CCCCCC1	fixLJ activator 6.4
